Measurements as given in PubChem BioAssay (NCATS).
Records with an inconclusive call do not appear. Calls of active or inactive are those of the source. Unless noted, the call rests on the fitted dose curve; in most records, active means well fitted curve in the direction sought with a large enough effect; inconclusive means small, poorly fitted or top-dose-only effect, or another doubt; inactive means no such curve, though single readings can be large; an effect the other way counts as inactive or inconclusive.

How the values were obtained:
[1] = Counterscreen for APE1 Inhibitors: Fluorescent Dye Displacement Validation Assay (AID 1707)
Outline: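 Assay buffer: Tris-HCl pH7.5 with 50mM NaCl, 2 mM MgCl2, 0.01% Tween-20. Dye 250 nM, duplex 50 nM final. Readout: decrease in ThO endpoint fluorescence, 480 nm excitation, 540 nm emission.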

[2] = qHTS for differential inhibitors of proliferation of Plasmodium falciparum line D10 (AID 1877);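 further: parasites grown with compound for 72 h before DNA staining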; further: potency means the concentration at half of the fitted maximal effect
[3] = qHTS for differential inhibitors of proliferation of Plasmodium falciparum line Dd2 (AID 1882); conditions: Potency: Plasmodium falciparum Dd2 proliferation inhibition; further: nearly all actives have a fitted effect of over 65% in size; further: potency means the concentration at half of the fitted maximal effect
Outline: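 SYBR Green I DNA fluorescence read-out, ex 485/em 535 nm. Signals were normalized to 0.29 uM artemisinin and DMSO wells, then corrected using vehicle-only plates flanking each stack. Parasite growth ran 72 h in erythrocytes before lysis.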

[4] = qHTS for differential inhibitors of proliferation of Plasmodium falciparum line HB3 (AID 1886); conditions: Potency: Plasmodium falciparum HB3 proliferation inhibition;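 further: parasites grown with compound for 72 h before SYBR Green readout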; further: potency means the concentration at half of the fitted maximal effect
[5] = molecular target: Ferritin light chain (Equus caballus) (UniProt P02791); assay: qHTS Validation Assay for Identification of Novel General Anesthetics (AID 2323); further: series mostly up to about 77 µM
Outline: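 Apoferritin from horse spleen (10 uM) was mixed with 1-aminoanthracene at 50% saturation in PBS, then compounds were added. After 10 min at room temperature, fluorescence was read (ex 380 nm, em 535 nm) and normalized to free-probe and complex controls.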

[6] = molecular target: ATP-dependent DNA helicase Q1 (Homo sapiens) (UniProt P46063); assay: qHTS Validation Assay for Inhibitors of RecQ-Like Dna Helicase 1 (RECQ1) (AID 2353)
Outline: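 50 nM RECQ1T1 preincubated 15 min with compound in Tris pH 8.0 buffer with MgCl2, DTT, Tween-20 and 2.5 ug/ml poly(dI-dC); started with 200 nM TAMRA/BHQ-2 forked duplex and 2 mM ATP. Unwinding read as fluorescence (525/598 nm), two reads 2 h apart.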

[7] = Cytometric Cell-Based qHTS for Inhibitors of the mTORC1 Signaling Pathway in MEF (Tsc2-/-, p53-/-) Cells (AID 2660);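 further: Tsc2 and p53 null MEFs carrying empty vector with compound for 24 h; percent of cells above a phospho-rpS6 to PI ratio cutoff in each well; series mostly up to about 38 µM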
Outline: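 Cells are plated, treated with compound for 24 hrs at 37 degree Celsius, then fixed, blocked and immunostained for phospho-rpS6 Ser235/236. Propidium iodide counterstain follows. Per-well % positive cells is derived from the PI-normalized phospho-S6 signal.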

[8] = High Content Imaging Cell-Based qHTS for Inhibitors of the mTORC1 Signaling Pathway in MEF (Tsc2-/-, p53-/-) Cells (AID 2666);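 further: percent of cells scored positive for phospho-rpS6 Ser235/236 immunostaining by imaging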
Outline: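 Cells were plated, dosed with compound after 24 hrs, and incubated another 24 hrs at 37 degree Celsius. Fixed cells were immunostained for phospho-rpS6 Ser235/236 and counterstained, and the normalized signal was scored as % active cells against rapamycin and DMSO controls.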

[9] = High Content Imaging Cell-Based qHTS for Inhibitors of the mTORC1 Signaling Pathway in MEF Cells (AID 2667); further: potency means the concentration at half of the fitted maximal effect
Outline: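 Immunofluorescence for rpS6 phosphorylation in MEFs of Tsc2-/-, p53-/- background rescued with WT Tsc2. Compound exposure lasted 24 hrs. Inhibition was scored against rapamycin-treated control wells.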

[10] = Cytometry Cell-Based qHTS for Inhibitors of the mTORC1 Signaling Pathway in MEF cells (AID 2668);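 further: Tsc2-/- p53-/- mouse embryonic fibroblasts stably re-expressing wild-type Tsc2; percent cells positive for phospho-rpS6 Ser235/236 relative to propidium iodide stain; series mostly up to about 38 µM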
Outline: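 Pathway inhibition in WT Tsc2-rescued Tsc2-/-, p53-/- MEFs is measured as the Alexa-488 phospho-rpS6 to propidium iodide intensity ratio after 24 hrs of compound at 37 degree Celsius. PI-stained cell number gives viability.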

[11] = molecular target: Ubiquitin carboxyl-terminal hydrolase 2 (Homo sapiens) (UniProt O75604); assay: qHTS Validation Assay for Inhibitors of Ubiquitin-specific Protease USP2a Using CHOP2 as the Reporter (AID 463106)
Outline: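 10nM USP2 core + cpd, 30min RT; add 25nM Ub-CHOP2/25nM substrate; 60min RT; FI 485/531nm. Buffer Tris pH 8.0, CaCl2, BME, CHAPS. Norm. to NEM = 100% inhibition; time-zero read flags fluorescent artifacts.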

[12] = qHTS for differential inhibitors of proliferation of Plasmodium falciparum line 7G8 (AID 1815);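 further: parasite growth measured after three days of incubation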; further: potency means the concentration at half of the fitted maximal effect
[13] = qHTS for differential inhibitors of proliferation of Plasmodium falciparum line GB4 (AID 1816); conditions: Potency: Plasmodium falciparum GB4 proliferation inhibition;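 further: parasite growth measured after 72 h incubation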; further: potency means the concentration at half of the fitted maximal effect
[14] = qHTS for differential inhibitors of proliferation of Plasmodium falciparum line 3D7 (AID 1876); further: potency means the concentration at half of the fitted maximal effect
[15] = Validation screen for small molecules that induce DNA re-replication in MCF 10A normal breast cells (AID 463097); further: nearly all actives have a fitted effect of over 60% in size
Outline: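 DNA re-replication was detected as a rise in nuclei with elevated Hoechst fluorescence after a 48 hr compound exposure of MCF 10A cells at 37 C.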

[16] = qHTS Assay for Identification of Small Molecule Inducers of Hypoxia Response (AID 2120; active means well fitted curve in the direction sought with a large enough effect in the signal ratio, with a control signal flat, not every such curve was filed as active; the % refers to the signal ratio)
Outline: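 HRE-beta-lactamase reporter in CellSensor HRE-bla ME-180 cells, 2500 cells/well in Opti-MEM with 0.5% dialyzed FBS; compounds tested as titration series, 17 h at 37 degrees C. CCF4 substrate 2.5 h at room temperature; AC50 from 460/530 nm ratio.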

[17] = qHTS for differential inhibitors of proliferation of Plasmodium falciparum line W2 (AID 1883); conditions: Potency: Plasmodium falciparum W2 proliferation inhibition;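 further: parasites grown with compound for 72 h before lysis and staining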; further: potency means the concentration at half of the fitted maximal effect
[18] = molecular target: RecQ-like DNA helicase BLM (Homo sapiens) (UniProt P54132); assay: qHTS Validation Assay for Inhibitors of Bloom's syndrome helicase (BLM) (AID 2364)
Outline: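 Forked 20-bp duplex substrate (200 nM, TAMRA/BHQ-2) plus 2 mM ATP added after 15 min compound preincubation with 50 nM enzyme, pH 8.0, poly(dI-dC) 2.5 ug/ml. Strand separation followed by fluorescence (525/598 nm) over 2 h, normalized to enzyme-free and DMSO controls.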

Measured: Potency

Chain of ATP-dependent DNA helicase Q1 (Homo sapiens) (P46063 whole entry, looked up): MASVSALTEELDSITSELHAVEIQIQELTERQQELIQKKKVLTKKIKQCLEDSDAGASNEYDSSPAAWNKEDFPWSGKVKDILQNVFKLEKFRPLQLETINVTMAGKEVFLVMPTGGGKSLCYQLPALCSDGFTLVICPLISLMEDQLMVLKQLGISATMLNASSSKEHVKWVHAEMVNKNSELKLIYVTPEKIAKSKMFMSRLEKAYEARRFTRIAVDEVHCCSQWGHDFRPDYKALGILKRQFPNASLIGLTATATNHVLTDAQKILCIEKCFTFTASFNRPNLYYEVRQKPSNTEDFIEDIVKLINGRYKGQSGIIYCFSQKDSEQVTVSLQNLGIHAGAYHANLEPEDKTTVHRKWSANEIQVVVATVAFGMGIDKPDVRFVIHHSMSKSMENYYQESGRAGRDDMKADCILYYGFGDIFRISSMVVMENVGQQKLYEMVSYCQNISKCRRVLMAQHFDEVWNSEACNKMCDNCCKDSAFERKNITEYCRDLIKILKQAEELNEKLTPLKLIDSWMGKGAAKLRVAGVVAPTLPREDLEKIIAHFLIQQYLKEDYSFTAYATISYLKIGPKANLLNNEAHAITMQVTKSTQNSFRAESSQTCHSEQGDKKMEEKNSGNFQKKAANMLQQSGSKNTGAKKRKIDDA
Chain of Ubiquitin carboxyl-terminal hydrolase 2 (Homo sapiens) (O75604 whole entry, looked up): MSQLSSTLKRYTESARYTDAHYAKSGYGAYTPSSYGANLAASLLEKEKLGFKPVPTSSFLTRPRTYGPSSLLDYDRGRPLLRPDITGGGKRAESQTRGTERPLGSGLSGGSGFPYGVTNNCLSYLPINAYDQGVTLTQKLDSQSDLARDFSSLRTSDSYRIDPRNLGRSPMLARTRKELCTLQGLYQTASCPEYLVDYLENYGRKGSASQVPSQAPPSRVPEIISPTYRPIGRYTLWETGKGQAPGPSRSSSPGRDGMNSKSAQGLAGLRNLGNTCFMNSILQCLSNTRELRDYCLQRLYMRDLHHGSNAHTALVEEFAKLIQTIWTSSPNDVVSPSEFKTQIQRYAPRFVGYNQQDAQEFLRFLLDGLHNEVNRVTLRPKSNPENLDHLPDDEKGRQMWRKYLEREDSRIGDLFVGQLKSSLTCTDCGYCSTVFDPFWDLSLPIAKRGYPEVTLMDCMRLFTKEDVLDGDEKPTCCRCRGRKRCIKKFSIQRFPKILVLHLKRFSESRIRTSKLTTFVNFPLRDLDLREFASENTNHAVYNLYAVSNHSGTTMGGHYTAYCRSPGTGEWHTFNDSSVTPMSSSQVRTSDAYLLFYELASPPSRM
Chain of Ferritin light chain (Equus caballus) (P02791 2-175 limits assumed): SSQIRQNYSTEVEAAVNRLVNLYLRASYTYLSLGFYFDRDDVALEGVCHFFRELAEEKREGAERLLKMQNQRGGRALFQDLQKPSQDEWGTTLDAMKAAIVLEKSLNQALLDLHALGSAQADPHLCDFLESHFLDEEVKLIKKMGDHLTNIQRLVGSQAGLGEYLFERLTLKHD
Chain of RecQ-like DNA helicase BLM (Homo sapiens) (P54132 whole entry, looked up): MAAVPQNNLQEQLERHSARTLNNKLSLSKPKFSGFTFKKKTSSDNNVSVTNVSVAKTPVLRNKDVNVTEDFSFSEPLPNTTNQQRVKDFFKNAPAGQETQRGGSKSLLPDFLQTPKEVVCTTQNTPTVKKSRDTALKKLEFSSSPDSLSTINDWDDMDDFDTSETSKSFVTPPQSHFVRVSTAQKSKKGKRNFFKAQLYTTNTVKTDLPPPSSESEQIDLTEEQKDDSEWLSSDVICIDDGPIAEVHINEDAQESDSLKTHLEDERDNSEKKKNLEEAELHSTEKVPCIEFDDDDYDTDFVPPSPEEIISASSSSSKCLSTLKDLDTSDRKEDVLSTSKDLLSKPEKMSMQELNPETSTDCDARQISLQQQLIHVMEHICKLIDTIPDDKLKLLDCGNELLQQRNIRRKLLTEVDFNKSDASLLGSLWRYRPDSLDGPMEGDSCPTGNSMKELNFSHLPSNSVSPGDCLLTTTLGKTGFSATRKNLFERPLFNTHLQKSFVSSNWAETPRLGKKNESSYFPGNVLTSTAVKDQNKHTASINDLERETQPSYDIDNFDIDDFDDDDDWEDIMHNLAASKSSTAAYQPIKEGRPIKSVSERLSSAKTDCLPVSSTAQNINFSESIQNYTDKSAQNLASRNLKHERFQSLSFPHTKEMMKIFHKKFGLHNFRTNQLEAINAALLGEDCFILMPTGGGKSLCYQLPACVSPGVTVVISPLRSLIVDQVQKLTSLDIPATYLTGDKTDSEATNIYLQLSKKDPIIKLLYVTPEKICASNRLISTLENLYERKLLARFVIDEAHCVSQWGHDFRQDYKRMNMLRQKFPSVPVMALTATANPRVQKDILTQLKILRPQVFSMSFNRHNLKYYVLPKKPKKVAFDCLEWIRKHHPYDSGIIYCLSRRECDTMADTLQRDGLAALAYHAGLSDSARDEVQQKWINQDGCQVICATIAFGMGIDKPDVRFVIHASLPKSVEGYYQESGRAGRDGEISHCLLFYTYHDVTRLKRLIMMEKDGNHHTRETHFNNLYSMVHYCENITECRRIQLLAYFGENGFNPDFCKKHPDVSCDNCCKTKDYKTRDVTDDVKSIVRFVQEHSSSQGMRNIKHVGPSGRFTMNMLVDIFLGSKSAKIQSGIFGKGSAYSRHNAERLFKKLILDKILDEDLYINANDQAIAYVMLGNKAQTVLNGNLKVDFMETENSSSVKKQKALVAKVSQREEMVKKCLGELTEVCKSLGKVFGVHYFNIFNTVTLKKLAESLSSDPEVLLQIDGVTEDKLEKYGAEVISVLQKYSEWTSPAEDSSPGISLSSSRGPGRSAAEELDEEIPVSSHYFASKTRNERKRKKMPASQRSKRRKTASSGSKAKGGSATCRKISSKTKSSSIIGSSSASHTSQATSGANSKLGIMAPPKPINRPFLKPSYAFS

CCCOc1ccccc1-c1nc2n[nH]nc2c(=O)[nH]1
inactive: [1] | [2] | [3] | [4] | [5] | [6] | [7] | [8] | [9] | [10] | [11]

N[C@@H](COP(=O)(O)O)C(=O)O
inactive: [1] | [12] | [13] | [14] | [2] | [3] | [4] | [5] | [6] | [7] | [8] | [9] | [15] | [11]

CN1C[C@H](C(=O)N[C@]2(C)O[C@@]3(O)[C@@H]4CCCN4C(=O)[C@H](Cc4ccccc4)N3C2=O)C[C@@H]2c3cccc4[nH]cc(c34)C[C@H]21
inactive: [7] | [8] | [9] | [10] | [11]

CCOC(=O)c1cnc2c(cnn2CC)c1NN=C(C)C
inactive: [2] | [3] | [5] | [6] | [7] | [8] | [9] | [15] | [11]

CCCCOCCOCCOCc1cc2c(cc1CCC)OCO2
inactive: [16]

COCC(=O)O[C@]1(CCN(C)CCCc2nc3ccccc3[nH]2)CCc2cc(F)ccc2[C@@H]1C(C)C
inactive: [1] | [6] | [18]
active: [12] 2240 nM | [13] 141 nM | [14] 3160 nM | [2] 8910 nM | [3] 1260 nM | [17] 501 nM | [4] 5010 nM | [9] 10400 nM

O=C(O)CN(CCOCCOCCN(CC(=O)O)CC(=O)O)CC(=O)O
inactive: [1] | [12] | [13] | [14] | [2] | [3] | [17] | [4] | [5] | [6] | [7] | [8] | [9] | [11]

Nc1nc(N)c2nc(-c3ccccc3)c(N)nc2n1
active: [13] 891 nM | [14] 2000 nM | [2] 2510 nM | [17] 15800 nM | [4] 12600 nM
inactive: [1] | [3] | [6] | [18] | [7] | [8] | [9]

CN(C)[C@@H]1C(=O)C(C(N)=O)=C(O)[C@@]2(O)C(=O)C3=C(O)c4c(O)ccc(Cl)c4[C@@H](O)[C@H]3C[C@@H]12
inactive: [7] | [8] | [9] | [10] | [11]

NC1=NCC2c3ccccc3Cc3ccccc3N12 (configuration not stated)
inactive: [7] | [8] | [9] | [10] | [11]

C[C@]12CC[C@@H]3c4ccc(O)cc4C[C@@H](CCCCCCCCCS(=O)CCCC(F)(F)C(F)(F)F)[C@H]3[C@@H]1CC[C@@H]2O (some centres not stated)
inactive: [7] | [8] | [9] | [11]

CCCCCCCC/C=C\CCCCCCCC(=O)NCc1ccc(O)c(OC)c1
inactive: [7] | [8] | [11]

C[C@@H](O)[C@H]1C(=O)N2C(C(=O)O)=C(SCCN=CN)C[C@H]12
inactive: [7] | [8] | [9]
